Results reported in PubChem BioAssay (NCI).
This is part of a sample that, as a whole, favours compounds with a hit. Of some 83,000 tested, about 20% had one in any assay.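 Treatment: one concentration, 48 hours, 96-well format. Scoring: percent growth, with anything below 10 considered active.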 Unmarked numbers belong to inactive results. Active and inactive are the calls of the source.

Legend:
Experiment in all cases: NCI-60 one-dose screen, 48 h (100 = growth as untreated, 0 = no growth, -100 = all killed)
Conditions in all cases: 10 µM unless noted
NCI-H23 lung = test system: NCI-H23 lung
NCI-H226 lung = test system: NCI-H226 lung
NCI-H322M lung = test system: NCI-H322M lung
HOP-62 NSCLC = test system: HOP-62 NSCLC
NCI-H460 lung = test system: NCI-H460 lung
HOP-92 NSCLC = test system: HOP-92 NSCLC
NCI-H522 lung = test system: NCI-H522 lung
A549/ATCC NSCLC = test system: A549/ATCC NSCLC
786-0 renal = test system: 786-0 renal
COLO 205 colon = test system: COLO 205 colon
DU-145 prostate = test system: DU-145 prostate
K-562 leukemia = test system: K-562 leukemia
MALME-3M melanoma = test system: MALME-3M melanoma
MDA-MB-231 breast = test system: MDA-MB-231 breast
RXF 393 renal = test system: RXF 393 renal
SF-268 CNS = test system: SF-268 CNS
SF-295 CNS = test system: SF-295 CNS
SF-539 CNS = test system: SF-539 CNS
UACC-257 melanoma = test system: UACC-257 melanoma
M14 melanoma = test system: M14 melanoma

| SMILES | growth (NCI-H23 lung) | growth (NCI-H226 lung) | growth (NCI-H322M lung) | growth (HOP-62 NSCLC) | growth (NCI-H460 lung) | growth (HOP-92 NSCLC) | growth (NCI-H522 lung) | growth (A549/ATCC NSCLC) | growth (786-0 renal) | growth (COLO 205 colon) | growth (DU-145 prostate) | growth (K-562 leukemia) | growth (MALME-3M melanoma) | growth (MDA-MB-231 breast) | growth (RXF 393 renal) | growth (SF-268 CNS) | growth (SF-295 CNS) | growth (SF-539 CNS) | growth (UACC-257 melanoma) | growth (M14 melanoma) |
| --- | --- | --- | --- | --- | --- | --- | --- | --- | --- | --- | --- | --- | --- | --- | --- | --- | --- | --- | --- | --- |
| CN(CCCCN(C[C@H]1Cc2ncccc2CN1)[C@H]1CCCc2cccnc21)C1CCC(F)(F)CC1 | 107% | 78.4% | 95.5% | 68.2% | 99.5% | 70.5% | 89.6% | 84% | 82.5% | 87.8% | 97.9% | 72.3% | 153% | 65.7% | 89.9% | 87.8% | 96.5% | 99.2% | 89.2% | 101% |
| OCc1ncc(-c2ccccc2)s1 | 93.1% | 125% | 173% | 96.9% | 102% | 91.3% | 97.5% | 110% | 60% | 114% | 107% | 93.2% | 94.2% | 113% | 122% | 99.8% | 106% | 98.1% | 105% | 93.9% |
| C=C1CCC2C3(C)COC(c4ccccc4)OC3CCC2(C)C1/C=C/C1=CCOC1=O (stereo not given) | 74.6% | 85.8% | 64.3% | 113% | 93.6% | 68.4% | 63.6% | 43.5% | 94.3% | 17.4% | 14.9% | 32.4% | 105% | 89.7% | -14.6% (active) | 73.2% | 105% | 63.6% | 65.9% | 53.4% |
| COC(=O)c1cccc2c1N(C)c1c(cccc1C(=O)OC)CC2 | 104% | 112% | 111% | 107% | 117% | 96.4% | 96.1% | 112% | 108% | 102% | 107% | 121% | 115% | 111% | 124% | 98.8% | 104% | 106% | 121% | 104% |
| COc1ccc(S(=O)(=O)Nc2cc(/C=C\c3cc(OC)c(OC)c(OC)c3)cc(OC)c2OC)cc1 | 36.2% | 35.2% | 27.1% | 52.9% | 8.41% (active) | 20.1% | -21.4% (active) | 21.2% | 14% | -62.4% (active) | -0.291% (active) | 7.33% (active) | 81.5% | 21% | 40.9% | 14% | 19.4% | 0.203% (active) | 51.3% | 15.9% |
| CCOc1cc2c(Cl)ncnc2c(OCC)c1OCC | 79.6% | 91.6% | 65.4% | 90.9% | 99% | 86.9% | 58.8% | 95.6% | 105% | 95.8% | -56.1% (active) | 19.5% | 83.8% | 77.7% | -5.68% (active) | 33.9% | 96.1% | 92.5% | -17% (active) | 73.7% |
| COc1ccc(/C=N\NC(=O)CN2CCN(c3cc4c(cc3F)c(=O)c(C(=O)N/N=C/c3ccc(OC)c(OC)c3)cn4C3CC3)CC2)cc1OC | -32% (active) | 52.1% | 11.1% | 9.47% (active) | 3.65% (active) | -2.77% (active) | 7.49% (active) | 48.6% | 45.4% | 7.74% (active) | 4.82% (active) | 13.3% | -71.9% (active) | -22.9% (active) | 61.1% | -10.9% (active) | 66.2% | -21.8% (active) | 11.4% | 20.3% |
| COc1ccc2c(c1)OC1=C(C(=O)OC1)C2c1cc(OC)c2c(c1)OCO2 (stereo not given) | 46.2% | 21.3% | 49% | 29.6% | 4.22% (active) | 55% | 4.87% (active) | 14.4% | 20.5% | -38.1% (active) | -17.9% (active) | 7.46% (active) | 51.2% | 9.12% (active) | 16.5% | 19.7% | 9.01% (active) | 1.82% (active) | 67.8% | 7.05% (active) |
| CC(C)(C)OC(=O)NCCc1ccc(N=C=S)cc1 | 81.4% | 99.1% | 86.9% | 70.1% | 82.2% | 39.4% | 16.1% | 77.4% | 80% | 72.4% | 64.6% | 57% | 54.8% | 88.4% | 54.9% | 71.9% | 55.5% | 69.2% | 78.9% | 75.3% |
| COc1ccc(S(=O)(=O)NCCCNc2nccc(-n3ccc4cccnc43)n2)cc1 | 102% | 89.9% | 87.7% | 109% | 98.7% | 81.4% | 84.3% | 83% | 97.6% | 113% | 91.7% | 77.7% | 121% | 91.1% | 95.5% | 89.6% | 94.7% | 100% | 111% | -14.4% (active) |
| O=C(O)c1nc(-c2ccccc2)oc1N1CCOCC1 | 98% | 103% | 91.8% | 97% | 102% | 84.6% | 95.9% | 100% | 97.5% | 102% | 109% | 94% | 120% | 94.3% | 104% | 98.3% | 107% | 115% | 104% | 106% |
| N[C@H]1CN(C(=O)c2cc3cc(Br)c(F)c(F)c3[nH]2)C[C@@H]1O | 96.3% | 83.7% | 89.5% | 99.9% | 107% | 79.2% | 95.1% | 101% | 86.2% | 118% | 112% | 104% | 101% | 92% | 103% | 88.5% | 104% | 96% | -76.6% (active) | 97.2% |
| O=C(N/N=C/C=C\c1ccccc1)C(=O)N/N=C/C=C/c1ccccc1 | 103% | 111% | 123% | 107% | 117% | 115% | 124% | 109% | 104% | 122% | 112% | 113% | 117% | 111% | 127% | 105% | 104% | 114% | 106% | 107% |
| Cc1nc2cncc(C#Cc3cncc(C(=O)Nc4ccc(CN5CCN(C)CC5)c(C(F)(F)F)c4)c3)c2nc1C | 7.45% (active) | -28.7% (active) | 8.94% (active) | -17.4% (active) | 13.9% | -40.5% (active) | 10.2% | 31% | 29.6% | -12.3% (active) | 17.5% | 7.52% (active) | -38.8% (active) | -49.4% (active) | -26.2% (active) | 16.1% | 20.5% | -41.9% (active) | 14% | -24.8% (active) |
| Fc1ccc(-c2nc(-c3nc4ncccc4[nH]3)cc3c2[nH]c2ccccc23)cc1F | 67.2% | 88.5% | 64.7% | 78.6% | 91.1% | 70.2% | 58.3% | 59% | 95.2% | 96.9% | 49% | 78.5% | 78.5% | 53.9% | 73.1% | 71.1% | 86.9% | 79.6% | 92.2% | 78.8% |
